Inconclusive results are not listed. A number with no mark means an inactive call. Calls of active or inactive are those of the source. The call rests on the fitted dose curve.
On the % scale 0 is the no-effect control and ±100 the full control effect; potency means the concentration at half of the fitted maximal effect.

Chain of Beta-2 adrenergic receptor (Homo sapiens) (P07550 whole entry, looked up): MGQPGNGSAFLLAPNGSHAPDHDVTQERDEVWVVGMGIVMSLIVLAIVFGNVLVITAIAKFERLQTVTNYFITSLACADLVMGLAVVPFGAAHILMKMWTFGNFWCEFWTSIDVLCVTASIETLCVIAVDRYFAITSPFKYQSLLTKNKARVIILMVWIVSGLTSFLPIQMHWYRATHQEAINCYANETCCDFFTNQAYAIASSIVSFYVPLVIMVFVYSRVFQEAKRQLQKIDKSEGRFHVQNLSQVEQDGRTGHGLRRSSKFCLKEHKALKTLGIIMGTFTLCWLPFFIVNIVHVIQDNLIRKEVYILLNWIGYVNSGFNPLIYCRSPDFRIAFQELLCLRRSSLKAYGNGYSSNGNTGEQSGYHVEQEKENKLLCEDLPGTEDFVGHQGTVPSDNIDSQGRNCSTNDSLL

The test addresses Beta-2 adrenergic receptor (Homo sapiens) (UniProt P07550). The experiment in a line: Adrenergic beta2 receptor (ADRB2) small molecule agonists, cell-based qHTS assay (AID 1963593). The conditions noted are these: CHO-ADRB2 cells, cAMP HTRF, 30 min; series mostly up to 92.4 µM; activation: at the top concentration. An excerpt: National Center for Advancing Translational Sciences [NCATS]
Division of Preclinical Innovation [DPI]
U.S. Environmental Protection Agency [EPA]
National Institutes of Environmental Health Sciences [NIEHS]
National Toxicology Program [NTP]
U.S. Food and Drug Administration [FDA]
Beta adrenergic receptors (Beta-ARs) belong to the G-protein coupled receptor (GPCR) superfamily, includes three subtypes - beta1, beta2, and beta3. Beta1-AR is the predominant receptor subtype expressed in the heart, and beta2-AR is expressed in the kidney, lung, blood vessel and in the heart, and beta3 is found in the adipocytes. Beta1 and 2 ARs couple to Gs protein and elevate cyclic adenosine mono phosphate (cAMP), which activates protein kinase A and leads to the downstream signaling responsible for the physiological actions. Beta-AR agonists or antagonists are the most prescribed therapeutic agents for heart failure and asthma, and these were one of the first target receptors for the rational drug design. Tox21 10K compound library was screened using the cAMP-Gs dynamic assay (Cisbio Bioassays, Shelton, CT) to identify agonists/antagonists of the Gs-coupled human adrenergic, beta2 receptor (ADRB2) in the CHO-ADRB2 cell line (Codex BioSolutions, Inc. Gaithersburg, MD), which stably over-expresses ADRB2. The principle of cAMP-Gs dynamic assay is based on HTRF technology, which facilitates the fluorescence resonance energy transfer (FRET) between donor Europium cryptate and acceptor d2-labeled cAMP. The cAMP generated within cells competes with the red acceptor, d2-labled cAMP, for binding to the monoclonal anti-cAMP-cryptate (Europium donor). An increase in intracellular cAMP leads to the disruption of FRET signal, and the signal is inversely proportional to the cAMP concentration. Isoproterenol HCl (Sigma-Aldrich, St. Louis, MO) was used as a positive control in the screening.
Tox21 Assay Protocol Summary:
CHO-ADRB2 cells were dispensed at 1,000/well in 4uL assay medium into white/solid 1536-well plates (Greiner Bio-One North America Inc., Monroe, NC) using a Multidrop Combi dispenser (ThermoFisher Scientific, Waltham, MA). The assay plates were incubated at 37C and 5% CO2 for an overnight (18-20hr). Then positive control and test compounds dissolved in DMSO were transferred to the assay plates at 23nL using a Pintool station (Wako, San Diego, CA). Following the compound and positive control transfer, 1uL stimulation mix containing 100uM IBMX and 25uM Ro-20-1724 was added to each well of the assay plates using BioRAPTR Flying Reagent Dispenser (FRD, Beckman Coulter, Brea, CA). The assay plates were incubated at room temperature for 0.5hr. Then 2.5ul each d2-labled cAMP and anti-cAMP-cryptate solutions were added separately to each well of the assay plates using an FRD and the assay plates were incubated at room temperature for 1hr.
(In general: qHTS replaces the single test concentration by a dilution series.)
Turning to `COC1CC(=C(c2cccs2)c2cccs2)C[N+](C)(C)C1` (stereo not given), the “activation” value was 3.6% [at 42.5 µM]. Consider `O=C(NC(O)C(Cl)(Cl)Cl)NC(O)C(Cl)(Cl)Cl` (stereo not given), for which the “activation” value is 4.88% [at 42.5 µM]. Same read-out and setting: to `CN(C)C1CSSSC1` belongs 12.9%. Same read-out and setting: to `N#CCCSCCC#N` belongs -0.838%.

`CN1C(=O)C(O)N=C(c2ccccc2)c2cc(Cl)ccc21` (stereo not given): the Potency is 31.7 µM (active). On to `CN(C)c1ccc(N=Nc2ccccc2)cc1`, for which the “activation” value is -13.3%. Regarding `C[C@@H]1O[C@@H](O[C@@H]2C=C3CC[C@@H]4[C@H](CC[C@]5(C)[C@@H](c6ccc(=O)oc6)CC[C@]45O)[C@@]3(C)CC2)[C@H](O)[C@H](O)[C@H]1O`, the “activation” value is -8.52% [at 42.5 µM]. On the same count and under the same terms, under `CCOP(=S)(OCC)SCSCC` stands -2.46%; under `CCCC[N+]1(C)[C@@H]2CC(OC(=O)[C@H](CO)c3ccccc3)C[C@H]1[C@@H]1O[C@@H]12` (stereo not given in full), 14.5% [at 42.5 µM]. For `BrCCCCBr`, the “activation” value was -14.8%. Consider `C=C(C)[C@H]1CN[C@H](C(=O)O)[C@H]1CC(=O)O`, for which the “activation” value is 2.88% [at 42.5 µM]. Still for that read-out and setting: under `O=C(N[C@H]1CN2CCC1CC2)c1ccc2c(c1)OCCO2` stands 4.38%.

For the compound `CC(Cc1ccccc1)N(C)Cc1ccco1` (stereo not given), the “activation” value is 2.42% [at 42.5 µM].

On to `CC(Cl)(Cl)[N+](=O)[O-]`, for which the “activation” value is 26.1%.

On to `O=C(N[C@H]1N=C(c2ccccc2F)c2cccc3c2N(CC3)C1=O)c1cc2ccccc2[nH]1`, for which the “activation” value is 11.8% [at 42.5 µM].

On to `O=C(O)C(Br)(Br)Br`, for which the “activation” value is 20.9%.

For the compound `O=c1[nH]oc2c1CCNC2`, the “activation” value was 2.18% [at 42.5 µM]. For `O=C(OC1CCCCC1)c1ccccc1C(=O)OC1CCCCC1`, the “activation” value is 6.39%. On the same count and under the same terms, under `Cc1ccc(C)c2ccccc12` stands -5.74%. On the same count and under the same terms, to `CCc1nn(C)c(C(=O)NCc2ccc(C(C)(C)C)cc2)c1Cl` belongs -5.42%.

For the compound `CCCCOP(=O)(O)OCCCC`, the “activation” value is -35.1%. Still for that read-out and setting: under `CC(C)(COCC1CO1)COCC1CO1` (stereo not given) stands -15.1%; under `Nc1ccc([N+](=O)[O-])cc1Cl`, -28.7%. With `ClC1=C(Cl)C2(Cl)C(CBr)CC1(Cl)C2(Cl)Cl` (stereo not given), the “activation” value is -0.652%. Still for that read-out and setting: to `CCC(OC(C)=O)C(CC(C)NC)(c1ccccc1)c1ccccc1` (stereo not given) belongs -2.96%; to `C=CCC1(C(C)CC)C(=O)NC(=O)NC1=O` (stereo not given), 15.2% [at 42.5 µM]. Same read-out and setting: under `C=CCN1CC[C@]23c4c5ccc(O)c4O[C@H]2C(=O)CC[C@@]3(O)[C@H]1C5` stands 2.21% [at 42.5 µM]; under `CC[C@H](O)C(C[C@H](C)N(C)C)(c1ccccc1)c1ccccc1`, 0.248%. Turning to `CC(C)CCCCCCCOC(=O)c1ccccc1C(=O)OCCCCCCCC(C)C`, the “activation” value was -5.18%.

For the compound `O=C(O)C(O)C(O)C(=O)O` (stereo not given), the “activation” value was -23.6%. As to `O=S1(=O)OCC2C(CO1)C1(Cl)C(Cl)=C(Cl)C2(Cl)C1(Cl)Cl` (stereo not given), the “activation” value was 25.2%. For `CCCCCOC(=O)c1ccccc1C(=O)OCCCCC`, the “activation” value is 9.42%. On the same count and under the same terms, to `O=P(O)(O)c1ccccc1` belongs 2.8%; to `CCOC(=O)c1cn2nc(OP(=S)(OCC)OCC)cc2nc1C`, -9.38%; to `CNC(C)Cc1ccccc1OC` (stereo not given), 8.44% [at 42.5 µM]. As for `CN(C)C(=O)Oc1cc(OC(=O)N(C)C)cc(C(O)CNC(C)(C)C)c1` (stereo not given), the “activation” value was 12.7% [at 42.5 µM]. Still for that read-out and setting: under `COCc1cnc(C2=NC(C)(C(C)C)C(=O)N2)c(C(=O)O)c1` (stereo not given) stands 6.37%; under `O=C(NC(=O)c1c(F)cccc1F)Nc1ccc(Oc2ccc(C(F)(F)F)cc2Cl)cc1F`, -40.4%; under `O=C1Nc2ccc(Cl)cc2C(c2ccccc2)=NC1O` (stereo not given), 8.19%. On the same count and under the same terms, to `COC(=O)C1=CCCN(C)C1` belongs -9.58% [at 42.5 µM].

Source of the values: PubChem BioAssay (Tox21).
